A selection: hits, their analogues and other compounds. The true share with any hit is near 12%.
HP1b chromo inh: inhibitors of HP1-beta chromodomain binding to methylated histone tails; 0.56% of 390,000 active; AID 540317; AlphaScreen HP1-beta / biotin-H3K9me3 peptide binding; Potency, µM (titrated, usually from 114 µM), inactives show at the highest dose activity change, negative = inhibition, most hits filed as inhibitors; P83916; note: nearly all actives have a fitted effect of over 70% in size
Target sequence (P83916 whole entry, looked up): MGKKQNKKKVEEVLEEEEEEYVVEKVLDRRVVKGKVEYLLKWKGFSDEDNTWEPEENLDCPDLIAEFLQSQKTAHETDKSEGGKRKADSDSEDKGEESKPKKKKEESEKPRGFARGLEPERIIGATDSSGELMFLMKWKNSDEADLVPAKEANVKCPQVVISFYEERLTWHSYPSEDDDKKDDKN
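Compound inhibition of the preformed complex between 50 nM HP1-beta and 50 nM biotinylated H3K9me3 peptide was read by AlphaScreen. Buffer was PBS pH 7.4 with 0.01% Tween-20. Incubations ran 30 min at room temperature, with 10 ug/mL donor/acceptor beads.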
G9a inh: G9a (human) methyltransferase inhibition; Potency, µM (series often up to 102 µM), for inactives: top-dose activity, negative = inhibition, actives largely listed as inhibitors; G9a H3K9 monomethylation, AlphaScreen, 2 h; 8.8% of 350,000 active; Q96KQ7; note: % is set by controls: 0 for no effect and ±100 for the full control effect; nearly all actives have a fitted effect of over 75% in size
Target sequence (Q96KQ7 913-1193 limits assumed): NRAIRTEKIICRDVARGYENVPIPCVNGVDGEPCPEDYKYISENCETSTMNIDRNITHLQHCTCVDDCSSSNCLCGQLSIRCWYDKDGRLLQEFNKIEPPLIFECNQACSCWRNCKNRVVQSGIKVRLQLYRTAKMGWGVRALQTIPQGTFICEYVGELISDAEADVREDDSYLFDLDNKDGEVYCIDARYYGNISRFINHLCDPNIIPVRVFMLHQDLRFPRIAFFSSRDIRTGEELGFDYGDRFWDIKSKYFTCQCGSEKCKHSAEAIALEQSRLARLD
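Using a bead-based AlphaScreen, monomethylated H3K9 product from 2 h room-temperature reactions (G9a 20 nM, peptide 500 nM, SAM 20 uM) was detected with 0.5 ug/mL rabbit anti-H3K9me1 antibody.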
PLK1 PBD block: inhibitors of human PLK1 polo-box domain binding; P53350; Plk1 PBD binding of FITC phosphopeptide, fluorescence polarization; Potency, µM, for inactives: max response, negative = inhibition, hits mostly inhibitors; 2.8% of 360,000 active; AID 720504; note: series mostly up to about 57 µM; % is set by controls: 0 for no effect and ±100 for the full control effect; nearly all actives have a fitted effect of over 65% in size
BAZ2B inh: blocks human BAZ2B; AID 504333; AlphaScreen BAZ2B-H3K14Ac peptide displacement; 4.4% of 360,000 active; Potency, µM (titrated, usually from 114 µM), without a hit: top-dose activity change, negative = inhibition, hits mostly inhibitors; note: % is set by controls: 0 for no effect and ±100 for the full control effect; nearly all actives have a fitted effect of over 60% in size
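AlphaScreen luminescence quantifies BAZ2B engagement of H3K14Ac peptide; the protein and biotinylated peptide are both at 50 nM final, buffer PBS pH 7.4 with 0.01% Tween-20, all steps at room temperature.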
JMJD2A Tudor inh: blocks the human JMJD2A Tudor domain; O75164; AlphaScreen JMJD2A-Tudor / H3K4me3 peptide binding; Potency, µM (series often up to 114 µM), inactives show at the top dose activity change, negative = inhibition, usual class: inhibitors; 4.4% of 390,000 active; AID 504339; note: % is set by controls: 0 for no effect and ±100 for the full control effect; nearly all actives have a fitted effect of over 50% in size
Sfp PPTase inh: inhibitors of Bacillus subtilis Sfp phosphopantetheinyl transferase; Biochemical Sfp PPTase activity, qHTS; AID 1490; 3.5% of 310,000 active; Q9F4F7; Potency, µM, for the others: largest response in the series, negative = inhibition, actives largely listed as inhibitors;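 note: the enzyme is Sfp with the accession as filed and its product quenches rhodamine fluorescence; 0% = enzyme reaction without inhibitor and -100% = no enzyme wells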
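Reaction rates are the 30-min fluorescence difference (ex 525, em 598 nm) in wells containing 15 nM Sfp, 5 uM rhodamine-CoA and 12.5 uM BHQ-2-YbbR at pH 7.6 with 10 mM MgCl2.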
* hit, by the source's call; ? = inconclusive; nt = not tested or not shown; [ ] = remark or other dose. Calls come from the whole dose curve; as a rule, active = well fitted curve in the direction sought with a large enough effect; inconclusive = small, poorly fitted or top-dose-only effect, or another doubt; inactive = no such curve, though single readings can be large; an effect the other way counts as inactive or inconclusive. Potency is the fitted concentration of half-maximal effect.

SMILES	HP1b chromo inh	G9a inh	PLK1 PBD block	BAZ2B inh	JMJD2A Tudor inh	Sfp PPTase inh
COCCNC(=O)CCC1CCN(Cc2cccc(-c3ccc(C)o3)c2)CC1	22%	22µM*	-5%	-10%	-23%	-8%
Fc1ccc(N=C2NN=C(c3cc(F)ccc3F)CS2)cc1	-21%	-11%[59 µM]	?	?	-28%	-9%
CN1CC2(Cc3c1ccc1ccccc31)C(=O)OC(C)(C)OC2=O	41%	?	-16%	3%	15%[57.1 µM]	-6%
COc1ccc(S(=O)(=O)Nc2ccc(-n3cnnn3)cc2)cc1Br	26%	56µM*	-7%	-6%	-6%	nt
CCOc1ccc(-n2c(=O)c3c(C)c(C)sc3n(CC(=O)Nc3ccc(CC)cc3)c2=O)cc1	10%	-1%[59 µM]	nt	1%	-10%	nt
CC(C)Cn1c(-c2ccncc2)n[nH]c1=S	25%	7.1µM*	-2%	?	20µM*	?
CC(NC(=O)CC1Sc2ccccc2NC1=O)c1ccccc1 (centres undefined)	56%	-6%	-11%	23%	-2%	7%
NC(=O)c1ccccc1NC(=O)CCCc1ccccc1	17%	-4%[0.501 µM]	-22%	3%	-12%	19%
O=S(=O)(c1ccc(Cl)cc1)c1nnn2c1nc(NCc1ccccc1)c1sccc12	33%	2%[59 µM]	nt	1%	-4%	nt
CC[C@@H]1/C=C(\C)C[C@H](C)C[C@H](OC)[C@H]2O[C@@](O)(C(=O)C(=O)N3CCCC[C@H]3C(=O)O[C@H](/C(C)=C/[C@@H]3CC[C@H](Cl)[C@H](OC)C3)[C@H](C)[C@@H](O)CC1=O)[C@H](C)C[C@@H]2OC	nt	-16%[12.7 µM]	nt	nt	nt	12%
CCc1nnc2n1N=C(c1cccc([N+](=O)[O-])c1)CS2	41%	14%[59 µM]	-5%	-22%	-21%	-4%
CCCOc1ccc(N2C(=O)CC(NCCNc3ccc(S(=O)(=O)CC)cc3)C2=O)cc1 (centres undefined)	36%	?	-3%	-8%	2%	8%
Cc1noc(/C=C/c2ccco2)c1S(=O)(=O)N1CCC(C(=O)N(C)Cc2ccccc2)CC1	-15%	?	-8%	-29%	-22%	45µM*
O=S(=O)(Nc1cccc(-c2ccc(N3CCCC3)nn2)c1)c1ccc(F)c(C(F)(F)F)c1	10%[57 µM]	11%[59 µM]	nt	-19%	-31%	nt
COc1ccc(CN(C(=O)/C=C/c2ccco2)C2CCS(=O)(=O)C2)cc1 (centres undefined)	3%	50µM*	-21%	50µM*	?	14µM*
COc1ccccc1N1CCN(CCCCN2C(=O)C3CCCCN3C2=O)CC1 (centres undefined)	-4%	22%[0.501 µM]	8.4µM*	5%	?	-8%
COc1ccccc1CN1CCNC(=O)C1CC(=O)NC1CCCCCC1 (centres undefined)	34%	16µM*	-5%	-26%	-16%	10%
CN(C)c1ccc(CN(C(=O)/C=C/c2ccco2)C2CCS(=O)(=O)C2)cc1 (centres undefined)	-12%	nt	-11%	?	?	-2%
CC(Cc1ccccc1)N1CCCC1=O (centres undefined)	30%	nt	0%	nt	1%	nt
COc1ccc(-c2nc3cccc(OC)c3c(=O)n2Cc2ccccc2)cc1COc1ccc(NC(C)=O)cc1	nt	nt	nt	nt	50µM*	nt
O=C(CN1CCN(C(=O)C2CCCO2)CC1)Nc1ccc(Cl)c(Cl)c1 (centres undefined)	34%	79µM*	2%	-7%	9%	11%
Cc1c(C)n(CC(O)CNCCO)c2ccccc12 (centres undefined)	?	8.9µM*	4%	45µM*	13µM*	10%
O=C(Nc1nc2ccccc2n1CCN1CCOCC1)c1cccc([N+](=O)[O-])c1	nt	9%[59 µM]	nt	nt	nt	nt
Cc1cc(OCC(O)CN(C)C(=O)C(C)Oc2ccccc2)ccc1Cl (centres undefined)	15%	nt	-10%	-1%	-13%	-4%
Cc1cc(NC(c2cccnc2)c2ccc3cccnc3c2O)no1 (centres undefined)	26%	35µM*	1%	7.9µM*	32µM*	-21%
SMILES	HP1b chromo inh	G9a inh	PLK1 PBD block	BAZ2B inh	JMJD2A Tudor inh	Sfp PPTase inh
C[C@H](O)[C@@H]1C(=O)N2CCc3c([nH]c4ccccc34)[C@@H]2C[C@@H]1N(C)C(=O)Nc1cc(Cl)cc(Cl)c1	nt	nt	-17%	nt	nt	nt
O=C(NCC1CC1)Nc1cccs1	31%	?	-6%	-18%	-12%	45µM*
Cc1nc(SCC(=O)NCc2ccc3c(c2)OCO3)nc(C)c1C	-4%	nt	-11%	nt	-12%	nt
CC(C)c1ccc(NS(=O)(=O)c2ccc3nc(-c4ccccc4)[nH]c3c2)cc1	31%	11%[59 µM]	nt	-3%	-17%	nt
O=S(=O)(c1ccc2ccccc2c1)N1CCN(C2CCN(Cc3ccccc3)CC2)CC1	-46%	5µM*	-5%	28µM*	0.89µM*	?
CCCCC1(C)OC(=O)C(=Cc2ccc(N(CC)CC)cc2)C(=O)O1 (centres undefined)	12%	71µM*	?	56µM*	?	-7%
Cc1ccc(NS(=O)(=O)c2cc(NC(=O)C(C)Oc3ccccc3)ccc2C)c(C)c1 (centres undefined)	26%	14%[59 µM]	-10%	-36%	-25%	-16%
Cc1c(NS(=O)(=O)c2cccc(C(=O)NCc3ccco3)c2)c(=O)n(-c2ccccc2)n1C	-36%	nt	-15%	nt	63µM*	nt
CCCc1ccc2oc(C(=O)N3CCCC3)c(C)c2c1	72%	nt	-3%	6%	16%	-9%
O=C(O)c1ccc2c(c1)C(=O)N([C@H](Cc1c[nH]c3ccccc13)C(=O)O)C2=O	nt	0%[12.7 µM]	nt	-6%	-25%	15%
CN1CCN(S(=O)(=O)c2ccc(C#N)cc2)C(c2ccccc2)C1 (centres undefined)	46%	?	2%	-4%	8%	nt
O=C(CNC(=O)c1ccccc1)OCC(=O)N1N=C(c2ccc(Cl)cc2)CC1c1ccco1 (centres undefined)	-7%	-42%	?	-28%	-18%	-9%
CC(=O)Nc1ccc2nc(-c3ccccn3)[nH]c2c1	12%	?	-4%	?	56µM*	50µM*
COc1ccc2c(c1)N(C[C@@H](C)CN(C)C)c1ccccc1S2	nt	7.9µM*	nt	nt	nt	4%
O=c1[nH]c(CN2CCN(c3ccc([N+](=O)[O-])cc3)CC2)nc2ccsc12	5%	8%[59 µM]	-11%	?	?	-10%
Cc1ccc(-c2nn3c(-c4ccco4)nnc3c3ccccc23)cc1S(=O)(=O)NCC1CCCO1 (centres undefined)	8%	20µM*	-29%	-25%	-21%[57.1 µM]	50µM*
CC(C)c1ccc(C(=O)Nc2cc(-c3ccccc3F)nn2-c2ccccc2)cc1	15%[57 µM]	13%[59 µM]	nt	7%	-7%	nt
Cc1noc(C)c1-c1nc(NCc2cccs2)c2ccccc2n1	nt	-46%[0.501 µM]	nt	nt	nt	71µM*

Source: PubChem BioAssay
